{"source": "PubChem BioAssay (Tox21)", "note": "Active and inactive are the calls of the source. Entries that show only a call come without a potency. The call rests on the fitted dose curve; in most records, active means well fitted curve in the direction sought with a large enough effect in the repeat runs; inconclusive means weak or mixed curves; inactive means flat fitted curve, though single readings scatter."}
{"experiment": "qHTS assay to test for compound auto fluorescence at 535 nm (green) in HepG2 cell free culture (AID 720686)", "details": "Cell-free medium, green autofluorescence 485/535 nm; series mostly up to 91.3 µM"}
{"compound": "CC(C)C[C@H]1C(=O)N2CCC[C@H]2[C@]2(O)O[C@](NC(=O)[C@@H]3C=C4c5cccc6[nH]c(Br)c(c56)C[C@H]4N(C)C3)(C(C)C)C(=O)N12", "Potency": "inactive"}
{"compound": "CC(C)Nc1ccc(NC(C)C)c2c1C(=O)c1ccccc1C2=O", "Potency": "inactive"}
{"compound": "Cc1cccc(Nc2ccccc2)c1", "Potency": "inactive"}
{"compound": "COc1cc(Cl)ccc1Oc1ccc(Cl)cc1Cl", "Potency": "inactive"}
{"compound": "CCCCCCCCCCCCCCOS(=O)(=O)O", "Potency": "inactive"}
{"compound": "CCN(CC)CCOC(=O)C(c1ccccc1)C1CCCCC1", "note": "(stereo not given)", "Potency": "inactive"}
{"compound": "Cc1c(N)cccc1[N+](=O)[O-]", "Potency": "inactive"}
{"compound": "CC(C)O.CC(C)O.CCOC(=O)/C=C(\\C)O.CCOC(=O)/C=C(\\C)O.[Ti]", "Potency": "inactive"}
{"compound": "C#Cc1cccc(Nc2ncnc3cc(OCCOC)c(OCCOC)cc23)c1", "Potency": "inactive"}
{"compound": "O=C(O)C1(C(=O)Nc2ccc(Cl)cc2Cl)CC1", "Potency": "inactive"}
{"compound": "O=C(CS)Nc1ccccc1", "Potency": "inactive"}
{"compound": "COc1cc(Cl)c(OC)cc1N", "Potency": "inactive"}
{"compound": "COc1cccc(N(C)C(=S)Oc2ccc3c(c2)CCCC3)n1", "Potency": "inactive"}
{"compound": "CC1CCC(=O)C1=O", "note": "(stereo not given)", "Potency": "inactive"}
{"compound": "O=C(O)CC(=O)C(=O)O", "Potency": "inactive"}
{"compound": "CCc1cc(C2=C(C(=O)O)N(c3ccccc3C(F)(F)F)S(=O)(=O)c3ccccc32)cc2c1OCO2", "Potency": "inactive"}
{"compound": "CCCCNc1ccc(C(=O)OCCOCCOCCOCCOCCOCCOCCOCCOCCOC)cc1", "fluorescence, % of fluorescein control": "-0.018% [at 18.6 µM] (inactive)"}
{"compound": "CCC(C)c1cc(C(C)(C)C)c(O)c(C(C)(C)C)c1", "note": "(stereo not given)", "Potency": "inactive"}
{"compound": "CNCCCCOc1ccccc1Cc1ccccc1", "Potency": "inactive"}
{"compound": "Nc1ncn([C@H]2C[C@H](O)[C@@H](CO)O2)c(=O)n1", "Potency": "inactive"}
